Assay [1] in a line: Quantitative High-Throughput drug screen in 47 multiple myeloma cell lines against the NCATS MIPE library collection: U266_ATCC cell viability assay (AID 1919864). Further: nearly all actives have a fitted effect of over 35% in size. The gist of the method:
(§1)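 500 cells/well per myeloma line exposed to pinned MIPE 4.0 compounds for 48 h at 37 °C, 5% CO2. Viability read as ATP by CellTiter-Glo luminescence, normalised to DMSO-only (100%) and media-only (0%) wells.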

Assay [2] in a line: Quantitative High-Throughput drug screen in 47 multiple myeloma cell lines against the NCATS MIPE library collection: XG6_PLB cell viability assay (AID 1919865). Further: nearly all actives have a fitted effect of over 40% in size. The gist of the method:
as §1

Assay [3] is described as follows: Quantitative High-Throughput drug screen in 47 multiple myeloma cell lines against the NCATS MIPE library collection: XG1_PLB cell viability assay (AID 1919866). Further: nearly all actives have a fitted effect of over 35% in size. The essentials:
as §1

The nature of assay [4]: Quantitative High-Throughput drug screen in 47 multiple myeloma cell lines against the NCATS MIPE library collection: VP6_DJ cell viability assay (AID 1919867). Further: nearly all actives have a fitted effect of over 40% in size. The essentials: as §1
Assay [5] is described as follows: Quantitative High-Throughput drug screen in 47 multiple myeloma cell lines against the NCATS MIPE library collection: UTMC2_PLB cell viability assay (AID 1919868). Further: nearly all actives have a fitted effect of over 55% in size. As to conditions: CellTiter-Glo ATP luminescence, 48 h; viability (% of DMSO control): at 45.8 µM (top of the series). The gist of the method: as §1
(In general: ATP-based viability assays read luminescence as a measure of living cells.)

Assay [6] in a line: Quantitative High-Throughput drug screen in 47 multiple myeloma cell lines against the NCATS MIPE library collection: PE2_PLB cell viability assay (AID 1919869). Further: nearly all actives have a fitted effect of over 35% in size. The essentials: as §1
Assay [7] can be described thus: Quantitative High-Throughput drug screen in 47 multiple myeloma cell lines against the NCATS MIPE library collection: PCM6_Riken cell viability assay (AID 1919870). Further: nearly all actives have a fitted effect of over 30% in size. The gist of the method:
as §1

Assay [8] in a line: Quantitative High-Throughput drug screen in 47 multiple myeloma cell lines against the NCATS MIPE library collection: RPMI8226_ATCC cell viability assay (AID 1919871). Further: nearly all actives have a fitted effect of over 30% in size. The gist of the method:
as §1

A short description of assay [9]: Quantitative High-Throughput drug screen in 47 multiple myeloma cell lines against the NCATS MIPE library collection: OPM2_DSMZ cell viability assay (AID 1919872). Further: nearly all actives have a fitted effect of over 30% in size. The essentials: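 Approved and investigational drugs from MIPE 4.0 were added by pin tool to 500 cells per well. After 48 hours at 37C, ATP-based CellTiter-Glo luminescence indicated remaining viability.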

Assay [10] is described as follows: Quantitative High-Throughput drug screen in 47 multiple myeloma cell lines against the NCATS MIPE library collection: KMS11_JCRBsus cell viability assay (AID 1919873). Further: nearly all actives have a fitted effect of over 50% in size. The gist of the method: as §1

Records with an inconclusive call do not appear. Active and inactive are the calls of the source. The call rests on the fitted dose curve; in most records, active means well fitted cell-killing curve with a large enough effect; inconclusive means small, poorly fitted or top-dose-only effect, or effect the other way; inactive means no such curve, though single readings can be large or run the other way.
Potency means the concentration at half of the fitted maximal effect.

For `CC(C)C[C@H](NC(=O)[C@@H](NC(=O)c1cccc(-c2ccccc2)n1)[C@@H](C)O)B(O)O`, the Potency is 14.8 nM (active) in assay [1]; 13.2 nM (active) in [2]; 18.7 nM (active) in assay [3]; 9.3 nM (active) in [4]; 166 nM (active) in assay [5]; 11.8 nM (active) in [6]. Besides, the Potency in [7] is 23.5 nM (active); in assay [8], 52.6 nM (active); in [9] it was 41.8 nM (active); in [10], 13.2 nM (active).
For `CC(=O)ON=C1C(c2c(O)[nH]c3cc(Br)ccc23)=Nc2ccccc21`, the Potency in assay [1] was 14800 nM (active); in assay [2] it was 1320 nM (active); in assay [3], 1660 nM (active); in [4] it was 2640 nM (active); in [6], 4690 nM (active); in assay [7], 2960 nM (active). In addition, the Potency is 16600 nM (active) in [8] and 18700 nM (active) in [9].
Take `C[C@@H]1C(=O)O[C@H]2CC34[C@H]5C[C@@H](C(C)(C)C)C36[C@H](OC(=O)[C@@H]6O)O[C@@]4(C(=O)O5)[C@]21O` (stereo partly drawn): the Potency result in assay [1], in assay [2], in [3], in [4], in assay [5] and in assay [6] was “inactive” throughout. For the same compound, the Potency entry in [8], in [9] and in [10] was “inactive” throughout.
Take `COc1cccc2c1C(=O)c1c(O)c3c(c(O)c1C2=O)C[C@@](O)(C(=O)CO)C[C@@H]3O[C@H]1C[C@H](N)[C@@H](O)[C@H](C)O1`: the Potency in assay [1] is 1320 nM (active); in [2] it was 148 nM (active); in assay [3] it was 526 nM (active); in assay [4] it was 935 nM (active); in assay [6], 148 nM (active); in assay [7], 209 nM (active). In addition, the Potency in assay [8] was 935 nM (active); in assay [9], 2090 nM (active); in [10], 935 nM (active).
In the case of `CC(C)n1cnc2c(NCCc3ccc(O)cc3)nc(-c3csc4ccccc34)nc21`, the Potency in [1] is 2350 nM (active); in assay [2] it was 3720 nM (active); in assay [3], 3720 nM (active); in assay [4], 8330 nM (active); in [5], 10500 nM (active); in assay [7] it was 10500 nM (active). Further, the Potency in assay [10] was 18700 nM (active).
As to `CCc1c(O)cc(O)c(C(=O)c2ccc(OCCN3CCOCC3)c(OC)c2)c1CC(=O)N(CCOC)CCOC`, the Potency in assay [1] is 1050 nM (active); in assay [2] it was 1480 nM (active); in assay [3] it was 1180 nM (active); in [4], 1180 nM (active); in assay [5] it was 935 nM (active); in assay [6], 833 nM (active). The figures for the Potency in assay [7], in assay [9] and in assay [10] were 1320 nM (active), 1050 nM (active) and 935 nM (active), respectively.
For `C[C@@H](Oc1ccc2[nH]nc(C=Cc3cnn(CCO)c3)c2c1)c1c(Cl)cncc1Cl`, the Potency in assay [1] is 23500 nM (active); in [2], 662 nM (active); in [3], 93.5 nM (active); in [4], 1320 nM (active); in assay [6], 148 nM (active); in assay [7] it was 4180 nM (active). Moreover, the Potency in [8] was 1320 nM (active); in [9], 296 nM (active); in assay [10] it was 148 nM (active).
As for `CCOC(=O)C1=C(C)NC(=S)NC1c1cccc(O)c1` (stereo not drawn), in assay [1], the Potency result was “inactive”. Moreover, the Potency is 29.6 nM (active) in assay [2]; 66.2 nM (active) in assay [3]; 29.6 nM (active) in assay [4]; 37.2 nM (active) in [5]; 14.8 nM (active) in assay [6]; 37.2 nM (active) in assay [7]. The Potency in assay [10] is 16.6 nM (active).
`CN1CCCN(C(=O)c2cccc(-c3ccc(C=C4C(=O)Nc5ccc(Cl)cc54)o3)c2)CC1`: the Potency in assay [1] is 18700 nM (active); in [2] it was 7430 nM (active); in assay [3], 11800 nM (active); in assay [4] it was 18700 nM (active); in assay [5], 935 nM (active); in [6], 23500 nM (active). For the same compound, the Potency is 9350 nM (active) in assay [7], 23500 nM (active) in assay [8] and 9350 nM (active) in assay [10].
On to `NC1=N[C@H]2[C@H](CS[C@H]2CCCCC(=O)O)N1`, for which the Potency result in [1], in assay [2], in assay [3], in assay [4], in [5] and in assay [6] was “inactive” throughout. Further, the Potency entry in assay [7], in [9] and in assay [10] was “inactive” each time.
As for `O=c1[nH]c(=O)n([C@H]2C[C@@H](O)[C@@H](CO)O2)cc1C=CBr`, the Potency entry in assay [1], in assay [2], in assay [3], in assay [4], in assay [6] and in [7] was “inactive” in each case. Also, the Potency entry in assay [8], in assay [9] and in assay [10] was “inactive” each time.
For the compound `COc1cc([C@@H]2c3cc4c(cc3[C@@H](O[C@@H]3O[C@@H]5CO[C@@H](c6cccs6)O[C@@H]5[C@H](O)[C@@H]3O)[C@H]3COC(=O)[C@H]23)OCO4)cc(OC)c1O`, the Potency in assay [1] was 14800 nM (active); in [2], 46.9 nM (active); in assay [3] it was 526 nM (active); in [4], 469 nM (active); in [5], 52.6 nM (active); in assay [6] it was 166 nM (active). Further, the Potency in assay [7] is 662 nM (active); in assay [9] it was 4180 nM (active); in assay [10] it was 1320 nM (active).
With `CN(C)CCN1C(=O)c2cccc3cc(N)cc(c23)C1=O`, the Potency in assay [1] is 18700 nM (active); in assay [2] it was 14800 nM (active); in assay [3], 16600 nM (active); in [4], 14800 nM (active); in assay [5], 5900 nM (active); in [6], 20900 nM (active). In addition, the Potency in [7], in assay [8] and in assay [10] was 16600 nM (active) throughout.
On to `O=C(C=CC#Cc1cccc(NS(=O)(=O)c2ccccc2)c1)NO`, for which the Potency in assay [1] was 2090 nM (active); in [2], 5260 nM (active); in assay [3], 1870 nM (active); in assay [4] it was 1180 nM (active); in assay [6], 3320 nM (active); in assay [7], 1660 nM (active). For the same compound, the Potency in [8] is 2640 nM (active); in assay [9] it was 2350 nM (active); in [10], 662 nM (active).

These data come from PubChem BioAssay (NCATS).
